According to PubChem BioAssay:
Calls of active or inactive are those of the source. Unless noted, no rule for the calls is given here.

Tests used:
[1] = A549 cell viability effects, profiling panel, calcein-AM fluorescence, 48 h, basal (AID 1162); conditions: higher = more signal; also: test concentration not given here
[2] = adipocyte viability effects, profiling panel, cell-based, 3T3-L1 adipocytes, calcein-AM fluorescence, 48 h, basal (AID 1163); conditions: 3T3-L1 adipocytes viability, higher = more signal; also: test concentration not given here
[3] = HepG2 cell viability effects, profiling panel, calcein-AM fluorescence, 48 h, basal (AID 1164); conditions: higher = more signal; also: test concentration not given here
[4] = MM1S cell viability effects, profiling panel, calcein-AM fluorescence, 48 h, basal (AID 1165); conditions: higher = more signal;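 also: viability of MM1S multiple myeloma cells under basal unstimulated conditions; test concentration not given here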
[5] = basal RPMI8226 viability, no added stimulus, profiling panel, cell-based, calcein-AM fluorescence, 48 h, PK04 Diversity Set (AID 1166); conditions: RPMI8226 myeloma viability, higher = more signal;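 also: cells grown under basal conditions without added stimulus; test concentration not given here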
[6] = basal HepG2 mitochondrial membrane potential changes, profiling panel, cell-based, JC-1 fluorescence, 24 h, 100 nL compound (AID 1167); conditions: higher = more signal; also: test concentration not given here
[7] = basal 3T3-L1 adipocyte mitochondrial potential changes, profiling panel, cell-based, JC-1 fluorescence, 3T3-L1 adipocytes, 24 h, 100 nL compound (AID 1168); conditions: JC-1 mitochondrial fluorescence, higher = more signal, called active from +8 up or from −8 down; also: test concentration not given here
[8] = basal RPMI8226 mitochondrial membrane potential changes, profiling panel, cell-based, JC-1 fluorescence, 24 h, 100 nL compound (AID 1169); conditions: RPMI8226 myeloma, JC-1 mitochondrial potential fluorescence, higher = more signal; also: test concentration not given here
[9] = basal MM1S mitochondrial membrane potential changes, profiling panel, cell-based, JC-1 fluorescence, 24 h, 100 nL compound (AID 1170); conditions: higher = more signal; also: test concentration not given here
[10] = A549 lung cancer cell viability effects, profiling panel, resazurin fluorescence, 24 h, PK04 Diversity Set (AID 1171); conditions: higher = more signal, called active from +8 up or from −8 down; also: test concentration not given here
[11] = HepG2 liver cancer cell viability effects, profiling panel, resazurin fluorescence, 24 h, PK04 Diversity Set (AID 1172); conditions: higher = more signal; also: test concentration not given here
[12] = basal S. cerevisiae growth modulation, no modifier, primary screen, OD600, strain BY4716, 24 h, basal condition (AID 1173); conditions: OD600, 24 h, higher = more signal, called active from +8 up or from −8 down
[13] = MM1S myeloma cell viability, profiling panel, resazurin fluorescence, basal, 24 h, PK04 Diversity Set (AID 1174); conditions: higher = more signal, called active from +8 up or from −8 down;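 also: MM1S multiple myeloma cell line; test concentration not given here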
[14] = biological target: Dihydroorotate dehydrogenase (quinone), mitochondrial (Plasmodium falciparum (isolate 3D7)) (UniProt Q08210); experiment: PfDHODH enzyme inhibitors, primary screen, biochemical, C-terminal His tag, absorbance 600 nm (AID 1175); conditions: DCIP absorbance 600 nm, higher = more signal, called active from +8 up or from −8 down;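 also: recombinant parasite enzyme with a five histidine tag at its C terminus; test concentration not given here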
Chain of Dihydroorotate dehydrogenase (quinone), mitochondrial (Plasmodium falciparum (isolate 3D7)) (Q08210 whole entry, looked up): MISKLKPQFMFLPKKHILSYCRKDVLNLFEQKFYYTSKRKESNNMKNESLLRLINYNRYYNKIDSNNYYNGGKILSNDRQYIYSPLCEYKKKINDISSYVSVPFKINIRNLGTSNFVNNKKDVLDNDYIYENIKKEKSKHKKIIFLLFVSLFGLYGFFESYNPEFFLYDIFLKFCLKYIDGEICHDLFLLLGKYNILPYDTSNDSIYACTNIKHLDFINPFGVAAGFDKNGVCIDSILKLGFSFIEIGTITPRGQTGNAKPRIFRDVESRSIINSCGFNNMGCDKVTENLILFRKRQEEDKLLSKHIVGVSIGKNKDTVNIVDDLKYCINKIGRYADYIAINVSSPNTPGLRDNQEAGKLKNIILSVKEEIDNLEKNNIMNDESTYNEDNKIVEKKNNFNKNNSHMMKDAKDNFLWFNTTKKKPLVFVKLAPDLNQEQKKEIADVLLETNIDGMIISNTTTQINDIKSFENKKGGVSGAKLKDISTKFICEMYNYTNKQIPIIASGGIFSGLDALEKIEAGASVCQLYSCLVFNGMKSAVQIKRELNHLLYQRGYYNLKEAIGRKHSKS

[15] = P. aeruginosa biofilm formation inhibitors, primary screen, strain PAO1, LB-PBS medium, absorbance 600 nm (AID 1176); also: test concentration not given here; conditions: P. aeruginosa PAO1 growth/biofilm, A600, 12 h; higher = more signal
[16] = S. cerevisiae RM11-1a growth modifiers, primary screen, strain RM11-1a, OD600, basal, 24 h (AID 1177); conditions: OD600, 24 h, higher = more signal, called active from +8 up or from −8 down;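 also: cultures grown under basal conditions with no added stressor; test concentration not given here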
[17] = E. coli acrAB mutant growth effects, primary screen, E. coli filamentation inducers, strain DRC39, OD650, 24 h (AID 1178); conditions: higher = more signal, called active from +8 up or from −8 down;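 also: growth measured as culture turbidity by optical density at 650 nm; test concentration not given here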
[18] = E. coli acrAB mutant growth effects, primary screen, E. coli filamentation inducers, strain DRC39, OD650, 48 h (AID 1179);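 also: screen aims at cell division blockers that make cells filament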; conditions: E. coli DRC39 delta-acrAB growth, higher = more signal, called active from +8 up or from −8 down
[19] = RPMI8226 myeloma cell viability, profiling panel, resazurin fluorescence, basal, 24 h, PK04 Diversity Set (AID 1180); conditions: higher = more signal;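 also: RPMI8826 multiple myeloma cell line at 5000 cells per well; test concentration not given here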
[20] = biological target: E3 ubiquitin-protein ligase XIAP (Homo sapiens) (UniProt P98170); experiment: XIAP binders, primary screen, biophysical, small-molecule microarray, fluorescence 635 nm (AID 1181); conditions: small-molecule microarray binding, higher = more signal;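 also: score merges 667 nm emission and signal to noise over triplicate slides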
Chain of E3 ubiquitin-protein ligase XIAP (Homo sapiens) (P98170 whole entry, looked up): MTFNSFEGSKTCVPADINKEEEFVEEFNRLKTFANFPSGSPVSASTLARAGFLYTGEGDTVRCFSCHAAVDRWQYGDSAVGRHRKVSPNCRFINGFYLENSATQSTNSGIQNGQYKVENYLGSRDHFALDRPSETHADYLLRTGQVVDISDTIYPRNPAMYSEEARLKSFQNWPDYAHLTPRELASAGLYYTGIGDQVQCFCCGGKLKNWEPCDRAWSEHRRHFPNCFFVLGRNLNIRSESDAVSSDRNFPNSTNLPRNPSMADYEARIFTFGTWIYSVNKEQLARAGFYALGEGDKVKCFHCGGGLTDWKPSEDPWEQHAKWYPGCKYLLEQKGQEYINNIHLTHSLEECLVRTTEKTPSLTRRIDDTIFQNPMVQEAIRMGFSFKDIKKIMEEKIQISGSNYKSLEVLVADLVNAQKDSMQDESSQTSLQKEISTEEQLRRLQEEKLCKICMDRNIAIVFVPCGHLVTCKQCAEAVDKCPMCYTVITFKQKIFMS

CN(C)CCCCCCNC(=O)[C@@H]1C[C@@H]2C(=O)N[C@@H](CCCCN)C(=O)N2[C@@H]1c1ccc(O)cc1
z-score [1]: 1.4 | z-score [2]: 0.576 | z-score [3]: -0.521 | z-score [4]: 0.56 | z-score [5]: -0.345 | z-score [6]: -0.695 | z-score [7]: -0.625 (inactive) | z-score [8]: -0.273 | z-score [9]: -1 | z-score [10]: -0.3 (inactive) | z-score [11]: -0.0356 | z-score [12]: -1.56 (inactive) | z-score [13]: 1.79 (inactive) | composite z-score [14]: -0.0587 (inactive) | z-score [15]: 1.63 (inactive) | z-score [16]: -0.63 (inactive) | z-score [17]: 0.739 (inactive) | z-score [18]: -1.59 (inactive) | z-score [19]: 0.659 | composite z-score [20]: 3.51

Cc1ccc(N2C(=O)c3ccccc3[C@](C)(C(=O)NCc3ccccc3)[C@@H]2c2ccc(CO)cc2)nc1
z-score [1]: 0.868 | z-score [2]: 0.483 | z-score [3]: 0.197 | z-score [4]: -0.169 | z-score [5]: -1.46 | z-score [6]: 0.191 | z-score [7]: -0.834 (inactive) | z-score [8]: -0.494 | z-score [9]: 1.46 | z-score [10]: -0.0526 (inactive) | z-score [11]: -0.776 | z-score [12]: -0.878 (inactive) | z-score [13]: 1.13 (inactive) | composite z-score [14]: 1.07 (inactive) | z-score [15]: 0.882 (inactive) | z-score [16]: 0.741 (inactive) | z-score [17]: 0.349 (inactive) | z-score [18]: 0.329 (inactive) | z-score [19]: 0.994 | composite z-score [20]: -0.0326

CCCC=C(CCC)[C@@H](NC(=O)CCc1ccccc1)c1ccc(C(F)(F)F)cc1
z-score [1]: -0.894 | z-score [2]: -0.265 | z-score [3]: -0.481 | z-score [4]: -1.2 | z-score [5]: -2.01 | z-score [6]: 2.18 | z-score [7]: -0.933 (inactive) | z-score [8]: -0.0403 | z-score [9]: -0.774 | z-score [10]: 0.569 (inactive) | z-score [11]: 0.561 | z-score [12]: -0.357 (inactive) | z-score [13]: -0.407 (inactive) | composite z-score [14]: -1.39 (inactive) | z-score [15]: 0.0944 (inactive) | z-score [16]: 0.439 (inactive) | z-score [17]: 0.0152 (inactive) | z-score [18]: -0.0054 (inactive) | z-score [19]: -0.581 | composite z-score [20]: 0.0734

COc1ccc([Si](C)(C)[C@H]2[C@H](CCO)O[C@@]3(C(=O)N(Cc4ccc(N5C(=O)c6ccccc6Oc6ccccc65)cc4)c4ccccc43)[C@@H]2C)cc1
z-score [1]: -0.573 | z-score [2]: 0.56 | z-score [3]: -2.71 | z-score [4]: -2.79 | z-score [5]: -4.04 | z-score [6]: 0.0142 | z-score [7]: 0.821 (inactive) | z-score [8]: -1.01 | z-score [9]: -2.04 | z-score [10]: -2.45 (inactive) | z-score [11]: -1.49 | z-score [12]: 0.884 (inactive) | z-score [13]: -3.52 (inactive) | composite z-score [14]: 0.198 (inactive) | z-score [15]: 2.72 (inactive) | z-score [16]: 4.11 (inactive) | z-score [17]: 1.78 (inactive) | z-score [18]: 0.987 (inactive) | z-score [19]: -3.67 | composite z-score [20]: -0.115

CCOC(=O)C=Cc1ccccc1O
z-score [1]: -0.759 | z-score [2]: 0.234 | z-score [3]: -0.944 | z-score [4]: 0.226 | z-score [5]: -0.529 | z-score [6]: -0.503 | z-score [7]: -0.35 (inactive) | z-score [8]: -0.986 | z-score [9]: -1.64 | z-score [10]: 0.0931 (inactive) | z-score [11]: -0.193 | z-score [12]: -9.29 (active) | z-score [13]: -0.056 (inactive) | composite z-score [14]: -0.576 (inactive) | z-score [15]: 0.0236 (inactive) | z-score [16]: -8.46 (active) | z-score [17]: -0.0367 (inactive) | z-score [18]: -0.276 (inactive) | z-score [19]: -0.234 | composite z-score [20]: 0.125

C=CCC(OC(C)=O)[C@@H]1[C@@H](N(Cc2ccc(-c3cccc(C(F)(F)F)c3)o2)C(=O)c2ccc(C)cc2)c2cc(OCCCO)ccc2N1C(=O)Cc1ccc(OC)cc1 (stereo not given in full)
z-score [1]: 1.22 | z-score [2]: 0.608 | z-score [3]: 2.12 | z-score [4]: -0.155 | z-score [5]: 0.002 | z-score [6]: 3.98 | z-score [7]: 0.557 (inactive) | z-score [8]: -0.245 | z-score [9]: -0.83 | z-score [10]: 1.25 (inactive) | z-score [11]: 0.91 | z-score [12]: -0.455 (inactive) | z-score [13]: 0.104 (inactive) | composite z-score [14]: -1.55 (inactive) | z-score [15]: -0.194 (inactive) | z-score [16]: 0.74 (inactive) | z-score [17]: 0.145 (inactive) | z-score [18]: 1.11 (inactive) | z-score [19]: 1.11 | composite z-score [20]: 0.0871

CC(C)[C@H]1NC(=O)[C@@]23C(=O)N[C@@H](Cc4ccccc4)C2[C@H](C)[C@@]2(C)O[C@H]2C3/C=C/C/C=C\CNC(=O)[C@H](Cc2ccccc2)NC1=O (stereo not given in full)
z-score [1]: 0.716 | z-score [2]: -0.144 | z-score [3]: 0.42 | z-score [4]: -1.08 | z-score [5]: -1.39 | z-score [6]: 0.5 | z-score [7]: -0.769 (inactive) | z-score [8]: -0.132 | z-score [9]: 0.623 | z-score [10]: -0.739 (inactive) | z-score [11]: -0.875 | z-score [12]: -0.516 (inactive) | z-score [13]: -0.504 (inactive) | composite z-score [14]: -0.141 (inactive) | z-score [15]: -0.377 (inactive) | z-score [16]: -0.472 (inactive) | z-score [17]: -0.0953 (inactive) | z-score [18]: -1.2 (inactive) | z-score [19]: -1.26 | composite z-score [20]: -0.288

Nc1cc(Br)ccc1C(=O)O
z-score [1]: 1.51 | z-score [2]: 0.679 | z-score [3]: 0.264 | z-score [4]: 1.29 | z-score [5]: 0.804 | z-score [6]: 0.799 | z-score [7]: 0.55 (inactive) | z-score [8]: 0.432 | z-score [9]: 1.54 | z-score [10]: 0.671 (inactive) | z-score [11]: 0.615 | z-score [12]: -0.811 (inactive) | z-score [13]: 1.11 (inactive) | composite z-score [14]: -0.627 (inactive) | z-score [15]: -0.612 (inactive) | z-score [16]: -0.127 (inactive) | z-score [17]: 0.37 (inactive) | z-score [18]: -0.138 (inactive) | z-score [19]: 1.29 | composite z-score [20]: 0.0837

COC(=O)[C@@]1(Cc2ccc(OC)cc2)[C@H]2c3cc(C(=O)N4CCCC4)n(Cc4cc(C)n(C)n4)c3C[C@H]2CN1C(=O)c1ccccc1
z-score [1]: -0.0671 | z-score [2]: -0.471 | z-score [3]: 0.851 | z-score [4]: 0.559 | z-score [5]: 0.192 | z-score [6]: 3.05 | z-score [7]: 0.00691 (inactive) | z-score [8]: -0.475 | z-score [9]: -1.37 | z-score [10]: 0.0924 (inactive) | z-score [11]: -0.646 | z-score [12]: 1.1 (inactive) | z-score [13]: -2.09 (inactive) | composite z-score [14]: -0.77 (inactive) | z-score [15]: -0.222 (inactive) | z-score [16]: 0.472 (inactive) | z-score [17]: -0.145 (inactive) | z-score [18]: 0.342 (inactive) | z-score [19]: -2.11 | composite z-score [20]: -0.02
